Data: PubChem BioAssay (NCI)
Several values for one entry are separate records, joined by “and”; a condition that tells them apart may be missing. Equal values may be shown once. About 83,000 compounds went through this panel and 20% of them were active in at least one assay; those are over-represented in the sample as a whole.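 Activity criterion: percent growth below 10, measured after cells in 96-well plates were exposed to a single compound concentration for 48 hours.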

Key:
Experiment in all cases: NCI-60 one-dose screen, 48 h (100 = growth as untreated, 0 = no growth, -100 = all killed)
Conditions in all cases: 10 µM unless noted
NCI-H23 lung = tested on: NCI-H23 lung
NCI-H226 lung = tested on: NCI-H226 lung
NCI-H322M lung = tested on: NCI-H322M lung
HOP-62 NSCLC = tested on: HOP-62 NSCLC
NCI-H460 lung = tested on: NCI-H460 lung
HOP-92 NSCLC = tested on: HOP-92 NSCLC
NCI-H522 lung = tested on: NCI-H522 lung
786-0 renal = tested on: 786-0 renal
COLO 205 colon = tested on: COLO 205 colon
DU-145 prostate = tested on: DU-145 prostate
K-562 leukemia = tested on: K-562 leukemia
MALME-3M melanoma = tested on: MALME-3M melanoma
MDA-MB-231 breast = tested on: MDA-MB-231 breast
RXF 393 renal = tested on: RXF 393 renal
SF-268 CNS = tested on: SF-268 CNS
SF-295 CNS = tested on: SF-295 CNS
SF-539 CNS = tested on: SF-539 CNS
UACC-257 melanoma = tested on: UACC-257 melanoma
M14 melanoma = tested on: M14 melanoma
A549/ATCC NSCLC = tested on: A549/ATCC NSCLC

Measured: growth

CN1C(=O)/C(=C/c2ccc(C(=O)Nc3ncc(Cc4ccccc4Cl)s3)cc2)SC1=S
inactive: NCI-H23 lung 94.6% | NCI-H226 lung 81.4% | NCI-H322M lung 72.2% | HOP-62 NSCLC 74.2% | NCI-H460 lung 79.5% | HOP-92 NSCLC 75.1% | NCI-H522 lung 64.2% | 786-0 renal 87.9% | COLO 205 colon 86.2% | DU-145 prostate 73% | K-562 leukemia 71.8% | MALME-3M melanoma 62.2% | MDA-MB-231 breast 56.7% | RXF 393 renal 69.1% | SF-268 CNS 80.9% | SF-295 CNS 58.4% | SF-539 CNS 77% | UACC-257 melanoma 89.3% | M14 melanoma 42.1%

CC(C)=CCc1cc(O)c(O)c2oc3cc(O)cc(O)c3c(=O)c12
inactive: NCI-H23 lung 51.1% | NCI-H226 lung 96.9% | NCI-H322M lung 75.1% | HOP-62 NSCLC 45.9% | NCI-H460 lung 25.1% | HOP-92 NSCLC 86.9% | NCI-H522 lung 58.4% | 786-0 renal 64.8% | COLO 205 colon 91.7% | DU-145 prostate 55.8% | K-562 leukemia 67% | MALME-3M melanoma 91.3% | MDA-MB-231 breast 55.5% | RXF 393 renal 84.6% | SF-268 CNS 49.7% | SF-295 CNS 77.9% | SF-539 CNS 64.8% | UACC-257 melanoma 98.2% | M14 melanoma 63.9%

O=C(/C=C/c1ccc(Cl)s1)c1ccc(Cl)s1
inactive: NCI-H23 lung 89.4% and 110% | NCI-H226 lung 91.4% and 102% | NCI-H322M lung 97.4% | NCI-H460 lung 101% and 115% | HOP-92 NSCLC 79.3% and 105% | NCI-H522 lung 70.1% and 87.1% | 786-0 renal 79.7% and 94.8% | COLO 205 colon 112% and 122% | DU-145 prostate 97.8% and 114% | K-562 leukemia 95% and 92.6% | MALME-3M melanoma 114% | MDA-MB-231 breast 108% and 112% | RXF 393 renal 90.8% and 89.7% | SF-268 CNS 100% and 109% | SF-295 CNS 90.7% | SF-539 CNS 114% and 98.3% | UACC-257 melanoma 101% and 103% | M14 melanoma 101% and 115%

N#CC1C(=O)c2ccccc2C1c1ccccc1 (stereo not given)
inactive: NCI-H23 lung 97.4% and 102% | NCI-H322M lung 105% and 96.7% | HOP-62 NSCLC 98.8% and 107% | NCI-H460 lung 114% and 105% | HOP-92 NSCLC 75.2% and 84.7% | NCI-H522 lung 96.4% and 99% | A549/ATCC NSCLC 102% | 786-0 renal 93.1% and 89.8% | COLO 205 colon 115% | DU-145 prostate 109% and 104% | K-562 leukemia 120% and 101% | MALME-3M melanoma 96% and 106% | MDA-MB-231 breast 104% and 120% | RXF 393 renal 94.7% and 124% | SF-268 CNS 104% and 101% | SF-295 CNS 96% and 109% | SF-539 CNS 110% and 107% | UACC-257 melanoma 113% and 99.1%

Clc1ccc(/C=N\N2CCCCCC2)cc1
inactive: NCI-H23 lung 97.8% | NCI-H226 lung 93.8% and 125% | NCI-H322M lung 104% | HOP-62 NSCLC 105% and 95.9% | NCI-H460 lung 108% and 119% | NCI-H522 lung 123% and 83.6% | A549/ATCC NSCLC 94.2% and 104% | 786-0 renal 101% and 97.5% | COLO 205 colon 124% and 130% | DU-145 prostate 112% and 102% | K-562 leukemia 87.7% | MALME-3M melanoma 98% | MDA-MB-231 breast 89.7% and 99.9% | RXF 393 renal 92% and 119% | SF-268 CNS 103% and 115% | SF-295 CNS 96.4% and 95.9% | SF-539 CNS 115% and 92% | UACC-257 melanoma 104% and 109% | M14 melanoma 104% and 111%

Nc1ccc(-c2ccc(N)c(Br)c2)cc1Br
inactive: NCI-H23 lung 53.9% | NCI-H226 lung 56.9% | NCI-H322M lung 77.3% | HOP-62 NSCLC 55.4% | NCI-H460 lung 44.3% | HOP-92 NSCLC 41.8% | NCI-H522 lung 57% | 786-0 renal 52.9% | DU-145 prostate 68.1% | K-562 leukemia 22.4% | MALME-3M melanoma 55.4% | MDA-MB-231 breast 51.8% | RXF 393 renal 57.5% | SF-268 CNS 44.3% | SF-295 CNS 62.8% | SF-539 CNS 29.5% | UACC-257 melanoma 78.1% | M14 melanoma 26.9%

O=Nc1ccc(NO)c2ccccc12
inactive: NCI-H23 lung 90.6% and 68.3% | NCI-H322M lung 97.8% and 96.2% | HOP-62 NSCLC 103% and 90.5% | NCI-H460 lung 94.6% and 105% | HOP-92 NSCLC 95.1% and 92.9% | NCI-H522 lung 93.3% and 69.5% | A549/ATCC NSCLC 106% and 27.5% | 786-0 renal 104% and 96.9% | COLO 205 colon 101% and 85.1% | DU-145 prostate 107% and 98% | K-562 leukemia 111% and 56.5% | MALME-3M melanoma 118% and 69.6% | MDA-MB-231 breast 89% and 73.5% | RXF 393 renal 114% and 97.2% | SF-268 CNS 102% and 83.9% | SF-295 CNS 99.3% and 121% | SF-539 CNS 96.8% and 109% | UACC-257 melanoma 104% and 52.4% | M14 melanoma 99.2% and 93.7%
